# Legend:
# Experiment in all cases: DAPPL (digital affinity profiling via proximity ligation, sequencing); 10 mM Tris-HCl pH 7.5, 50 mM NaCl, 1 mM DTT, 4% glycerol, room temperature, 30 min; GST-TFs on glutathione beads, 16-mer random dsDNA library, 0.1% formaldehyde crosslink after washing; high values mean tight binding
# FLI1 = target: T1, FLI1 (Homo sapiens, UniProt Q01543 1-452); details: protein: recombinant; tags: N-terminal GST; dsDNA, one strand shown
# T1 sequence: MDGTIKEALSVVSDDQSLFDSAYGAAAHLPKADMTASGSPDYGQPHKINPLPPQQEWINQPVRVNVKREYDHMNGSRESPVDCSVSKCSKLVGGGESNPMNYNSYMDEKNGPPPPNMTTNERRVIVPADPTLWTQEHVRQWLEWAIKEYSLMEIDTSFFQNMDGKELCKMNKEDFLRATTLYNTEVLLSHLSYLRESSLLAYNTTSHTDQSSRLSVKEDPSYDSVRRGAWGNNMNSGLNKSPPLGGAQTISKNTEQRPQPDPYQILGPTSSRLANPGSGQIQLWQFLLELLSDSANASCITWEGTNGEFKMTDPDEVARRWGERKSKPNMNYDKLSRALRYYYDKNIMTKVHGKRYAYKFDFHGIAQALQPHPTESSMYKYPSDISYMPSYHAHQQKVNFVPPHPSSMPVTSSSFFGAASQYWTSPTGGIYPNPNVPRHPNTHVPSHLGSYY
# Method in brief: (§1)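 GST fusions of human transcription factors were expressed in yeast and captured with glutathione beads. Once given DNA barcodes and pooled alongside a tag-only sample, they were incubated for 30 min at room temperature with 200 nmole of a random double-stranded 16-mer DNA library in Tris/NaCl/DTT/glycerol buffer, then washed, crosslinked (0.1% formaldehyde), proximity-ligated, PCR-amplified and sequenced on an Illumina NextSeq500. The binding signal of each hexamer is its read frequency for a factor divided by its frequency for the tag-only sample.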
# ELK1 = target: T2, ELK1 (Homo sapiens, UniProt P19419 1-428); details: protein: recombinant; tags: N-terminal GST; dsDNA, one strand shown
# T2 sequence: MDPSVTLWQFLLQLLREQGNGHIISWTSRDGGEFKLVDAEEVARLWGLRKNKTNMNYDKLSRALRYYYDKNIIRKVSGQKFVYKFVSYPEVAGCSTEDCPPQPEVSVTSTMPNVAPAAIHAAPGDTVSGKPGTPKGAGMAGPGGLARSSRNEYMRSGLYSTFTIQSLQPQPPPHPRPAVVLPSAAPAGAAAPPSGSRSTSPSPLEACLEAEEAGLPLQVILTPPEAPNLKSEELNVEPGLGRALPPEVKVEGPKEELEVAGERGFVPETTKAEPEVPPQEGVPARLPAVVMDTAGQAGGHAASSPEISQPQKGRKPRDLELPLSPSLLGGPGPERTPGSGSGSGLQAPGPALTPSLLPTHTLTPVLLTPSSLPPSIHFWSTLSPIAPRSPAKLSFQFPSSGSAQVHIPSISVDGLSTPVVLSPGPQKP
# Method in brief: as §1
# GABPA = target: T3, GABPA (Homo sapiens, UniProt Q06546 1-454); details: protein: recombinant; tags: N-terminal GST; dsDNA, one strand shown
# T3 sequence: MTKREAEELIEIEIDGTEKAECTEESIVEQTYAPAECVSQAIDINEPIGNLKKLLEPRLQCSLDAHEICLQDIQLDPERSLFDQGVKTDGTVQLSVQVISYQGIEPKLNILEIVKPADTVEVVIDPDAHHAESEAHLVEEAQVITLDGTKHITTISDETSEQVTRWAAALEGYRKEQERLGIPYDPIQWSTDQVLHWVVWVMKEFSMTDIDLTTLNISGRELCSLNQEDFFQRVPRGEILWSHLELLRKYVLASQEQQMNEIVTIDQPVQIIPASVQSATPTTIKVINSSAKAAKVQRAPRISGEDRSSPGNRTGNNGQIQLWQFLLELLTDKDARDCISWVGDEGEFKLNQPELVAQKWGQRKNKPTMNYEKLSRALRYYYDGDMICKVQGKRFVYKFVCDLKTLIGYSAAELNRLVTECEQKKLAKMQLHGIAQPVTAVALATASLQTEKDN
# Method in brief: as §1
# ERG = target: T4, ERG (Homo sapiens, UniProt P11308 1-479); details: protein: recombinant; tags: N-terminal GST; dsDNA, one strand shown
# T4 sequence: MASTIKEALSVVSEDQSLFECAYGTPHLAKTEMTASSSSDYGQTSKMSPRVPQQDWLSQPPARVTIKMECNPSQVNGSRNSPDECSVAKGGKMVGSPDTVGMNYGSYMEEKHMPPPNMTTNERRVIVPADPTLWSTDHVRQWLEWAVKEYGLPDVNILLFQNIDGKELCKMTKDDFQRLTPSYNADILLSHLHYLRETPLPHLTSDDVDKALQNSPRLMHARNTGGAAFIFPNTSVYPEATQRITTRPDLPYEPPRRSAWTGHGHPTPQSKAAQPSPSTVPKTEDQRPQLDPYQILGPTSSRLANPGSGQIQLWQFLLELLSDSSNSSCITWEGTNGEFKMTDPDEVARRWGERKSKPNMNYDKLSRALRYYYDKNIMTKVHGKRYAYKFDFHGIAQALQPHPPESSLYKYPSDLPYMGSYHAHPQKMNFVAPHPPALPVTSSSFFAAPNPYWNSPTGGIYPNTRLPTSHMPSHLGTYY
# Method in brief: as §1
# ELF1 = ELF1 (Homo sapiens, UniProt P32519 1-619); details: protein: recombinant; tags: N-terminal GST; dsDNA, one strand shown
# Method in brief: as §1
# EHF = target: T5, EHF (Homo sapiens, UniProt Q9NZC4 1-300); details: protein: recombinant; tags: N-terminal GST; dsDNA, one strand shown
# T5 sequence: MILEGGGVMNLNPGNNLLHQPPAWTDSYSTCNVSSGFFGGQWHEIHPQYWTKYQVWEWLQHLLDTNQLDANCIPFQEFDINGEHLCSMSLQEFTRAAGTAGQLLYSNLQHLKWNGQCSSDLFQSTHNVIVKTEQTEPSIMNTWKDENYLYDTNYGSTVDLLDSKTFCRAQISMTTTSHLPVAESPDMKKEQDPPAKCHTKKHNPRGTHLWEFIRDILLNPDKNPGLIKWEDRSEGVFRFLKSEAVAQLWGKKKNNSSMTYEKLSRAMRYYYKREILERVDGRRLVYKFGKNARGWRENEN
# Method in brief: as §1
# SPI1 = SPI1 (Homo sapiens, UniProt P17947 1-270); details: protein: recombinant; tags: N-terminal GST; dsDNA, one strand shown
# Method in brief: as §1
# SPIB = SPIB (Homo sapiens, UniProt Q01892 1-262); details: protein: recombinant; tags: N-terminal GST; dsDNA, one strand shown
# Method in brief: as §1
# ELK3 = target: T6, ELK3 (Homo sapiens, UniProt P41970 1-407); details: protein: recombinant; tags: N-terminal GST; dsDNA, one strand shown
# T6 sequence: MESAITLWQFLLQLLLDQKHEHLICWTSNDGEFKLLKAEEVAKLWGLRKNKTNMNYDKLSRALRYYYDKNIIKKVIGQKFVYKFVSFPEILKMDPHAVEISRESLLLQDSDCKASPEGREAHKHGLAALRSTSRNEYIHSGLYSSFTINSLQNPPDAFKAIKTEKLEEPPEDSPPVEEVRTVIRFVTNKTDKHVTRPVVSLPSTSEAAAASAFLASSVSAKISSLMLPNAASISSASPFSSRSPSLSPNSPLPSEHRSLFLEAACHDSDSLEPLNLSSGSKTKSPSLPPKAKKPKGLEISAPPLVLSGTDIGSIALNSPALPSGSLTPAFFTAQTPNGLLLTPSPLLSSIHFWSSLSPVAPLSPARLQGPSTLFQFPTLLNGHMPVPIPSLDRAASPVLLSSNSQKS
# Method in brief: as §1
# FEV = target: T7, FEV (Homo sapiens, UniProt Q99581 1-238); details: protein: recombinant; tags: N-terminal GST; dsDNA, one strand shown
# T7 sequence: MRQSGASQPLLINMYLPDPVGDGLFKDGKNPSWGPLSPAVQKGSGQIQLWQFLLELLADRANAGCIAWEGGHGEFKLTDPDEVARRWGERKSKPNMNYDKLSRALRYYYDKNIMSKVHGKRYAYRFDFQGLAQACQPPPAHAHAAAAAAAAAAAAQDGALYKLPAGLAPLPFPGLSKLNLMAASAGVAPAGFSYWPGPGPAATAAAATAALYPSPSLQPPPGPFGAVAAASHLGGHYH
# Method in brief: as §1
# ETV5 = ETV5 (Homo sapiens, UniProt P41161 1-510); details: protein: recombinant; tags: N-terminal GST; dsDNA, one strand shown
# Method in brief: as §1
# HSF1 = HSF1 (Homo sapiens, UniProt Q00613 1-529); details: protein: recombinant; tags: N-terminal GST; chain copies: 3; dsDNA, one strand shown
# Method in brief: as §1
# SPIC = target: T8, SPIC (Homo sapiens, UniProt Q8N5J4 1-248); details: protein: recombinant; tags: N-terminal GST; dsDNA, one strand shown
# T8 sequence: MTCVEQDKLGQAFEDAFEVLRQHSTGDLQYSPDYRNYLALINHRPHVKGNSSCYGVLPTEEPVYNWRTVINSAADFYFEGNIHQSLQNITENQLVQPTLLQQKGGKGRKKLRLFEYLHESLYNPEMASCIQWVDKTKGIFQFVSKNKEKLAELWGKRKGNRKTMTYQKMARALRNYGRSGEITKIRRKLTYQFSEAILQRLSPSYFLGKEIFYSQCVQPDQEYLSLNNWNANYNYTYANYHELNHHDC
# Method in brief: as §1
# ELF4 = ELF4 (Homo sapiens, UniProt Q99607 1-663); details: protein: recombinant; tags: N-terminal GST; dsDNA, one strand shown
# Method in brief: as §1
# ELK4 = target: T9, ELK4 (Homo sapiens, UniProt P28324-2 1-405); details: protein: recombinant; tags: N-terminal GST; dsDNA, one strand shown
# T9 sequence: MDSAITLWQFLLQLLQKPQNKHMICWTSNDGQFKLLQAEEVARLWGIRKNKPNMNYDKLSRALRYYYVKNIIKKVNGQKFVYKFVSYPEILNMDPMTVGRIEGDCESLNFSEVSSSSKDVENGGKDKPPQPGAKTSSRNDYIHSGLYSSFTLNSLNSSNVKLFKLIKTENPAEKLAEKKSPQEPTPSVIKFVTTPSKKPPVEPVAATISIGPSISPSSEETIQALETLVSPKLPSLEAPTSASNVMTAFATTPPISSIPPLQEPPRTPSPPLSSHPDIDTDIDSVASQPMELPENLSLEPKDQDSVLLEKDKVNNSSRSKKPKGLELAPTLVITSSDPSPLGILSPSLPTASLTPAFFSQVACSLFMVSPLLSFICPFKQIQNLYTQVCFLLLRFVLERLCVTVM
# Method in brief: as §1
# ETV2 = target: T10, ETV2 (Homo sapiens, UniProt O00321 1-342); details: protein: recombinant; tags: N-terminal GST; dsDNA, one strand shown
# T10 sequence: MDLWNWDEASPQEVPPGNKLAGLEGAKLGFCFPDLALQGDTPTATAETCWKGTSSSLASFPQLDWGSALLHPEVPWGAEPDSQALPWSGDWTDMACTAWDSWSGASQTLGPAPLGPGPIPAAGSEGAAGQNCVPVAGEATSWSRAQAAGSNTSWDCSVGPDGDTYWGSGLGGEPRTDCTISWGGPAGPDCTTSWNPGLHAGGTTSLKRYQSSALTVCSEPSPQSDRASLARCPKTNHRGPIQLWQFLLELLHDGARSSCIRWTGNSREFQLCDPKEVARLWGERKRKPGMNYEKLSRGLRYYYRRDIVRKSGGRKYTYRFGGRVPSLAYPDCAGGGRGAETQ
# Method in brief: as §1
# ELF3 = target: T11, ELF3 (Homo sapiens, UniProt P78545 1-371); details: protein: recombinant; tags: N-terminal GST; dsDNA, one strand shown
# T11 sequence: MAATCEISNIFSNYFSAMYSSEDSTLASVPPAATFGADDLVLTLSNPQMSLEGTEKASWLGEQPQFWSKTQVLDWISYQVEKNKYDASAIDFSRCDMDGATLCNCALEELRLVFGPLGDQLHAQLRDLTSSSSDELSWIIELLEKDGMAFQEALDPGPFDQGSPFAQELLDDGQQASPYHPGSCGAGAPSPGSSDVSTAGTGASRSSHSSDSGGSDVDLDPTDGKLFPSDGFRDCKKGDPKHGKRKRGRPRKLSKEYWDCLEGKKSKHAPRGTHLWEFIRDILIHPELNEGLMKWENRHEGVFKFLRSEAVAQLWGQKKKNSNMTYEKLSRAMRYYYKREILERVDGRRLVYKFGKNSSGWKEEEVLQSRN
# Method in brief: as §1
# CRX = CRX (Homo sapiens, UniProt O43186 1-299); details: protein: recombinant; tags: N-terminal GST; dsDNA, one strand shown
# Method in brief: as §1
# ETV1 = ETV1 (Homo sapiens, UniProt P50549 1-477); details: protein: recombinant; tags: N-terminal GST; dsDNA, one strand shown
# Method in brief: as §1
# Chain of HSF1 (Q00613 whole entry): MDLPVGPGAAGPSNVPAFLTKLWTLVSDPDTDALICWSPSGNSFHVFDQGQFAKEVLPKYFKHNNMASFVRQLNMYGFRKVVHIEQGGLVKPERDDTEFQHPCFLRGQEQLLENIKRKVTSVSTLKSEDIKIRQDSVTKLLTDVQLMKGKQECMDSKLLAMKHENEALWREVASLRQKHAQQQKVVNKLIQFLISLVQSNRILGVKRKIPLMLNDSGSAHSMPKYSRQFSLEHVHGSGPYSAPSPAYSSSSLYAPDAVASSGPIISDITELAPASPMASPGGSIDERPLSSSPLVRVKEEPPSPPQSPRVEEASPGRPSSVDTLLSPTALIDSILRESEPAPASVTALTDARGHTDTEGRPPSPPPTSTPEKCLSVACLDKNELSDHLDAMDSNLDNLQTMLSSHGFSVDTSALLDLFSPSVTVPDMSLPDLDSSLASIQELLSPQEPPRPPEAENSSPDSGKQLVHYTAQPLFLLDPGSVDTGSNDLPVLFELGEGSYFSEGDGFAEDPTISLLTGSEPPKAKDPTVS
# Chain of SPIB (Q01892 whole entry): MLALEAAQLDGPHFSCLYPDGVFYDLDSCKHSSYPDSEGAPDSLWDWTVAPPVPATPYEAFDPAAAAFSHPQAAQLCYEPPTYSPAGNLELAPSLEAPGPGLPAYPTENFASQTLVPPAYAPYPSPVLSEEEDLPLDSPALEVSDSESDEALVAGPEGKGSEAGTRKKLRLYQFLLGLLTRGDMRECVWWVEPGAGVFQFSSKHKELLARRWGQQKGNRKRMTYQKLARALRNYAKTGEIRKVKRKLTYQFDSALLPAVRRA
# Chain of CRX (O43186 whole entry): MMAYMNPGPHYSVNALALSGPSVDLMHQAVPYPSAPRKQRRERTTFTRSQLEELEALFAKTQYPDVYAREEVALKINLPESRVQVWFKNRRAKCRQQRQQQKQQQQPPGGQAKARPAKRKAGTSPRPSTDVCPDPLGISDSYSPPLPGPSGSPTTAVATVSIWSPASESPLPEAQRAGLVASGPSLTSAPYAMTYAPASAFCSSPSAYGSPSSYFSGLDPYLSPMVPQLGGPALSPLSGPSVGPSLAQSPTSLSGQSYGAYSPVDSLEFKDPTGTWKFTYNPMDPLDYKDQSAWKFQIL
# Chain of ETV5 (P41161 whole entry): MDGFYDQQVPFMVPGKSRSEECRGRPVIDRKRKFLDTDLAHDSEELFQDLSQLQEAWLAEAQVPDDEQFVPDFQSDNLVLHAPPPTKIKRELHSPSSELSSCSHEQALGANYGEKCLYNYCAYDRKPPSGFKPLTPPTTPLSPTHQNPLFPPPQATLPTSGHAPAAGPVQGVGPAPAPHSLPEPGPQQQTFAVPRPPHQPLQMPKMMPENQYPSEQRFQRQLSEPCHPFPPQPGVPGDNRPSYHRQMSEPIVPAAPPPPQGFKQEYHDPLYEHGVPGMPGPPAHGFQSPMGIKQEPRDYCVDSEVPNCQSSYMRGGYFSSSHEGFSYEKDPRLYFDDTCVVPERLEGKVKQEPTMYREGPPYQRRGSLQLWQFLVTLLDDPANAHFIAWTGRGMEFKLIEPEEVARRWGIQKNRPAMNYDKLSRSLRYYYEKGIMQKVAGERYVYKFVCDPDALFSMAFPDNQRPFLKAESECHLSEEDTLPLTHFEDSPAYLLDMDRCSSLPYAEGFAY
# Chain of ELF4 (Q99607 whole entry): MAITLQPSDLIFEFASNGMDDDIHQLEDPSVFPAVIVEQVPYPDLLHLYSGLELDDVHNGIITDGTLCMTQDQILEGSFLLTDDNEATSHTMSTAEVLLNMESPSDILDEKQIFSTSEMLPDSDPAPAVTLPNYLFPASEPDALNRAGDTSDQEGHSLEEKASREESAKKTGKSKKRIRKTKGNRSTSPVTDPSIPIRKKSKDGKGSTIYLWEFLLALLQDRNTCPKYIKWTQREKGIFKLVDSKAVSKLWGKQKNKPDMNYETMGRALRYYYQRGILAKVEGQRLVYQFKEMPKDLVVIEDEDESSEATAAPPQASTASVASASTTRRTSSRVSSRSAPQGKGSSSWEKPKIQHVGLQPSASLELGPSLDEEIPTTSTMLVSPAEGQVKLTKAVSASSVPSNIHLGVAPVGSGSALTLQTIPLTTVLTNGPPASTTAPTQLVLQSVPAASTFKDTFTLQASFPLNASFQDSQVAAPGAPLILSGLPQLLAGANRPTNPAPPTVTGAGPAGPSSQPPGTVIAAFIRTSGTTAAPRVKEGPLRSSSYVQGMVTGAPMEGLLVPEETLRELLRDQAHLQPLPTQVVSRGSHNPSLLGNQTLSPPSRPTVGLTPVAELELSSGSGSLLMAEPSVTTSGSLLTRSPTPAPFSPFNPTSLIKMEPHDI
# Chain of ELF1 (P32519 whole entry): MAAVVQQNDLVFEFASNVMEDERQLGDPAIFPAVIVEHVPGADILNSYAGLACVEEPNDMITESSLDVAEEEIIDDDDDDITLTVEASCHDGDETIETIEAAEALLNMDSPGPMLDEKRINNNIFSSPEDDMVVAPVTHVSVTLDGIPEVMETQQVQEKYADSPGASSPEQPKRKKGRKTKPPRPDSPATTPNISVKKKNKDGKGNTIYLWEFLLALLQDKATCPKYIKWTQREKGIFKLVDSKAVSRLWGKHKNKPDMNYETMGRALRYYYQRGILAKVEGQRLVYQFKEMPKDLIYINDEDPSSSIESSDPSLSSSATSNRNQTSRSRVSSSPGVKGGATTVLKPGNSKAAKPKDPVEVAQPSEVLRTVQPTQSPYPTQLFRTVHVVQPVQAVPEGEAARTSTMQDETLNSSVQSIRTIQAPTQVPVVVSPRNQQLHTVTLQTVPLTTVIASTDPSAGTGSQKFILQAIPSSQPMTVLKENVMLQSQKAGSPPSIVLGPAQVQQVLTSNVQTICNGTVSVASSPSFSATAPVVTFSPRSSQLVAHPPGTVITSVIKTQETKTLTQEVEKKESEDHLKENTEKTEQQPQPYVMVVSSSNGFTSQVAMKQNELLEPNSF
# Chain of ETV1 (P50549 whole entry): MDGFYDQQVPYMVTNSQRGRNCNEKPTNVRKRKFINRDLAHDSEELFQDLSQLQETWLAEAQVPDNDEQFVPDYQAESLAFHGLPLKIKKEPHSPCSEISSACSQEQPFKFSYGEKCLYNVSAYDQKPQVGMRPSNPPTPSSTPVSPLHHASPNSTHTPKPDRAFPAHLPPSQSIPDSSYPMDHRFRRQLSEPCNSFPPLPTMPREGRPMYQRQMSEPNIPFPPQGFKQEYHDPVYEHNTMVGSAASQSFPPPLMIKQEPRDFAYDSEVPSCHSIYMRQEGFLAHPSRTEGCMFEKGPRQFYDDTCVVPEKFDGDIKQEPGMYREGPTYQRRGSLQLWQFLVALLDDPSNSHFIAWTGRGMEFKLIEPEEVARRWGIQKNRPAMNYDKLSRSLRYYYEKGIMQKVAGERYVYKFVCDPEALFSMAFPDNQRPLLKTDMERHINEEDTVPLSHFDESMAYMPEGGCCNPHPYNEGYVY
sequence,measurement,setting,value
TTAACC,binding signal,FLI1,"1.2 fold enrichment (6-mer frequency, TF over GST control)"
same,binding signal,ELK1,"1.25 fold enrichment (6-mer frequency, TF over GST control)"
same,binding signal,GABPA,"1.18 fold enrichment (6-mer frequency, TF over GST control)"
same,binding signal,ERG,"1.21 fold enrichment (6-mer frequency, TF over GST control)"
same,binding signal,ELF1,"1.31 fold enrichment (6-mer frequency, TF over GST control)"
same,binding signal,EHF,"1.24 fold enrichment (6-mer frequency, TF over GST control)"
same,binding signal,SPI1,"1.23 fold enrichment (6-mer frequency, TF over GST control)"
same,binding signal,SPIB,"1.33 fold enrichment (6-mer frequency, TF over GST control)"
same,binding signal,ELK3,"1.3 fold enrichment (6-mer frequency, TF over GST control)"
same,binding signal,FEV,"1.29 fold enrichment (6-mer frequency, TF over GST control)"
same,binding signal,ETV5,"1.22 fold enrichment (6-mer frequency, TF over GST control)"
same,binding signal,HSF1,"1.8 fold enrichment (6-mer frequency, TF over GST control)"
same,binding signal,SPIC,"1.26 fold enrichment (6-mer frequency, TF over GST control)"
same,binding signal,ELF4,"1.32 fold enrichment (6-mer frequency, TF over GST control)"
same,binding signal,ELK4,"1.31 fold enrichment (6-mer frequency, TF over GST control)"
same,binding signal,ETV2,"1.36 fold enrichment (6-mer frequency, TF over GST control)"
same,binding signal,ELF3,"1.27 fold enrichment (6-mer frequency, TF over GST control)"
same,binding signal,CRX,"2.67 fold enrichment (6-mer frequency, TF over GST control)"
same,binding signal,ETV1,"1.28 fold enrichment (6-mer frequency, TF over GST control)"

# From paper PMC7862700, “An all-to-all approach to the identification of sequence-specific readers for epigenetic DNA modifications on cytosine”
